How the values were obtained:
Test in all cases: DAPPL (digital affinity profiling via proximity ligation, sequencing); 10 mM Tris-HCl pH 7.5, 50 mM NaCl, 1 mM DTT, 4% glycerol, room temperature, 30 min; GST-TFs on glutathione beads, 16-mer random dsDNA library, 0.1% formaldehyde crosslink after washing; high values mean tight binding
FLI1 = molecular target: T1, FLI1 (Homo sapiens, UniProt Q01543 1-452); settings: protein: recombinant; tags: N-terminal GST; dsDNA, one strand shown
T1 sequence: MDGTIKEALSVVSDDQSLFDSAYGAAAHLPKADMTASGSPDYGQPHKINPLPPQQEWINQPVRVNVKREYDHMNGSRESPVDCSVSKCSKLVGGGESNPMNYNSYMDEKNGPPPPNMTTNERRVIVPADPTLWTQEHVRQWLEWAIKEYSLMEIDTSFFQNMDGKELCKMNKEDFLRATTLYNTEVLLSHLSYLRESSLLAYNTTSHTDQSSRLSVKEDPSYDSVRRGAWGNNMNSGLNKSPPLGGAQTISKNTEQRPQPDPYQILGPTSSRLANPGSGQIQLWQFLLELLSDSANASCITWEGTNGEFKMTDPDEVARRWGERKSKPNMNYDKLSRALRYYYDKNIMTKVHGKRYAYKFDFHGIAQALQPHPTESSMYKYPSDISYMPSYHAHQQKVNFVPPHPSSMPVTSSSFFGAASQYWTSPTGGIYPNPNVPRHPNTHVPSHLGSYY
Summary of the method: (§1)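 Pools of DNA-barcoded human transcription factors, expressed in yeast as GST fusions on glutathione beads and combined with a tag-only sample, were incubated with 200 nmole of a 16-mer random double-stranded DNA library. Incubation took 30 min at room temperature in Tris/NaCl/DTT/glycerol buffer and was followed by washing, 0.1% formaldehyde crosslinking, proximity ligation (BsaI/T4 ligase, 1 h, 37 °C), PCR amplification and sequencing on an Illumina NextSeq500. Binding signal is the ratio of a hexamer's read frequency for a factor to its frequency for the tag-only sample.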

ELK1 = molecular target: T2, ELK1 (Homo sapiens, UniProt P19419 1-428); settings: protein: recombinant; tags: N-terminal GST; dsDNA, one strand shown
T2 sequence: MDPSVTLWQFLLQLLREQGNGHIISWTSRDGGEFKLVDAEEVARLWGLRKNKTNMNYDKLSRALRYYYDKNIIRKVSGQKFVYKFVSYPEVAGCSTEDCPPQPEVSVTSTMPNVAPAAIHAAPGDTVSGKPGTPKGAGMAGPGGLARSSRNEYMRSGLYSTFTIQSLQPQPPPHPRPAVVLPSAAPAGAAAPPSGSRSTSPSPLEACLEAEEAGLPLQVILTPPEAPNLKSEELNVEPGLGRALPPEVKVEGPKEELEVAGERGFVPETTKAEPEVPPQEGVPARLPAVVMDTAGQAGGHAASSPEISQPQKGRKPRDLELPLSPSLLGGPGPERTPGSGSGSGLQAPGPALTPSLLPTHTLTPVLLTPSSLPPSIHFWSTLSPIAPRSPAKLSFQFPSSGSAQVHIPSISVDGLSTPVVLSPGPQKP
Summary of the method: as §1

GABPA = molecular target: T3, GABPA (Homo sapiens, UniProt Q06546 1-454); settings: protein: recombinant; tags: N-terminal GST; dsDNA, one strand shown
T3 sequence: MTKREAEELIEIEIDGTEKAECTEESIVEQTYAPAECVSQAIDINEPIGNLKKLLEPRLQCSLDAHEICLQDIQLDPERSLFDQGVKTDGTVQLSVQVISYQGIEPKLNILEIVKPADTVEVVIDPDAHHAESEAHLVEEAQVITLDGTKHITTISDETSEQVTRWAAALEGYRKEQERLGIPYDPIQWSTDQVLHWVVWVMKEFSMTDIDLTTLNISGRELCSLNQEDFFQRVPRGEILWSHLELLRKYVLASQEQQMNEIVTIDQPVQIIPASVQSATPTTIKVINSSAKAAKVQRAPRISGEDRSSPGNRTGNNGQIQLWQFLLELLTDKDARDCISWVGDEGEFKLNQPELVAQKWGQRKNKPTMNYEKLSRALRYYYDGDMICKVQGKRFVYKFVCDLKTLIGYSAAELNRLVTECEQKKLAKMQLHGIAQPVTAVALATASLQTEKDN
Summary of the method: as §1

ERG = molecular target: T4, ERG (Homo sapiens, UniProt P11308 1-479); settings: protein: recombinant; tags: N-terminal GST; dsDNA, one strand shown
T4 sequence: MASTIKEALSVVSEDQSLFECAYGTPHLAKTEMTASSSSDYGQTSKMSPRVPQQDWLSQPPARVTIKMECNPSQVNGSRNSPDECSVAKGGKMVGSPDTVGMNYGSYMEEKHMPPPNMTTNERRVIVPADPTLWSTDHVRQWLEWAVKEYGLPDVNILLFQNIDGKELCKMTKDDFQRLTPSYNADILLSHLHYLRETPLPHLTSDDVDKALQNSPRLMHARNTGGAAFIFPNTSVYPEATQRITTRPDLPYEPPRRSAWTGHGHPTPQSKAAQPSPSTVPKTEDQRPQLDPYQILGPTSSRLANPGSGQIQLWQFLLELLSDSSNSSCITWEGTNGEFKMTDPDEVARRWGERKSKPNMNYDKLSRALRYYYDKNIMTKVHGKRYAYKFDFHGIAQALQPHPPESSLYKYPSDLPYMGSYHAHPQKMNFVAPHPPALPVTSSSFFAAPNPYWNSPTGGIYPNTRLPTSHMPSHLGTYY
Summary of the method: as §1

ELF1 = ELF1 (Homo sapiens, UniProt P32519 1-619); settings: protein: recombinant; tags: N-terminal GST; dsDNA, one strand shown
Summary of the method: as §1

EHF = molecular target: T5, EHF (Homo sapiens, UniProt Q9NZC4 1-300); settings: protein: recombinant; tags: N-terminal GST; dsDNA, one strand shown
T5 sequence: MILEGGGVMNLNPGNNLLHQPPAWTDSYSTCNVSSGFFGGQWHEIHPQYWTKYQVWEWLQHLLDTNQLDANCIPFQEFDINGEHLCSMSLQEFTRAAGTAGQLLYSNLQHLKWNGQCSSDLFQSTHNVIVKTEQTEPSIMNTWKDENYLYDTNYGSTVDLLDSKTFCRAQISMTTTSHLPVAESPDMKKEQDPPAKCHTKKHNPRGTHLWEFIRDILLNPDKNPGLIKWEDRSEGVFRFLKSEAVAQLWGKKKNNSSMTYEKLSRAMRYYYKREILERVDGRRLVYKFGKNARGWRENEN
Summary of the method: as §1

SPI1 = SPI1 (Homo sapiens, UniProt P17947 1-270); settings: protein: recombinant; tags: N-terminal GST; dsDNA, one strand shown
Summary of the method: as §1

SPIB = SPIB (Homo sapiens, UniProt Q01892 1-262); settings: protein: recombinant; tags: N-terminal GST; dsDNA, one strand shown
Summary of the method: as §1

ELK3 = molecular target: T6, ELK3 (Homo sapiens, UniProt P41970 1-407); settings: protein: recombinant; tags: N-terminal GST; dsDNA, one strand shown
T6 sequence: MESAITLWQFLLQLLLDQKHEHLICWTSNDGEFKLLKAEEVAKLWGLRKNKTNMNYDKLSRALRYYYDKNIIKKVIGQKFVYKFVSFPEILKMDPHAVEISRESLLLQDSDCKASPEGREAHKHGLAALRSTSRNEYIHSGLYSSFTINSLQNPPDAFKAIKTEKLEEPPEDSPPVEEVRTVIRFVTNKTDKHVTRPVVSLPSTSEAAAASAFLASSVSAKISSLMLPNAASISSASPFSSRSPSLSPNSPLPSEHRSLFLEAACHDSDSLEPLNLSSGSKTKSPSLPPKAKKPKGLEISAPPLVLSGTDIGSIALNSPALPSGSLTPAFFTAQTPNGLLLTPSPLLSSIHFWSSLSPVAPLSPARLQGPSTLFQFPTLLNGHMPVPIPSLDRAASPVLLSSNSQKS
Summary of the method: as §1

FEV = molecular target: T7, FEV (Homo sapiens, UniProt Q99581 1-238); settings: protein: recombinant; tags: N-terminal GST; dsDNA, one strand shown
T7 sequence: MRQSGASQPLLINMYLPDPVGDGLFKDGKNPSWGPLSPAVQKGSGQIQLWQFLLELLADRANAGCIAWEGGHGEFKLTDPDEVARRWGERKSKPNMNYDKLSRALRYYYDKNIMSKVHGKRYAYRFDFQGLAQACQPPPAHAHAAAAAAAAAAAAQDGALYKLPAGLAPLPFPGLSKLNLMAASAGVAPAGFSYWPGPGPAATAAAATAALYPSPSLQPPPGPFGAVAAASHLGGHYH
Summary of the method: as §1

ETV5 = ETV5 (Homo sapiens, UniProt P41161 1-510); settings: protein: recombinant; tags: N-terminal GST; dsDNA, one strand shown
Summary of the method: as §1

HSF1 = HSF1 (Homo sapiens, UniProt Q00613 1-529); settings: protein: recombinant; tags: N-terminal GST; chain copies: 3; dsDNA, one strand shown
Summary of the method: as §1

SPIC = molecular target: T8, SPIC (Homo sapiens, UniProt Q8N5J4 1-248); settings: protein: recombinant; tags: N-terminal GST; dsDNA, one strand shown
T8 sequence: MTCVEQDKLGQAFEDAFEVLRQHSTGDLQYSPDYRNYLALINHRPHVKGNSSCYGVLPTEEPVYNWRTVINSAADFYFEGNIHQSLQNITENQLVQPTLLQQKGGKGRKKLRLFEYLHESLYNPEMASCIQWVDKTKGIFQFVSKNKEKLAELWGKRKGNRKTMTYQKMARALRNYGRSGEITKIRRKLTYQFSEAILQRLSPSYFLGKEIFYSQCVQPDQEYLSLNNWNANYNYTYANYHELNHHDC
Summary of the method: as §1

ELF4 = ELF4 (Homo sapiens, UniProt Q99607 1-663); settings: protein: recombinant; tags: N-terminal GST; dsDNA, one strand shown
Summary of the method: as §1

ELK4 = molecular target: T9, ELK4 (Homo sapiens, UniProt P28324-2 1-405); settings: protein: recombinant; tags: N-terminal GST; dsDNA, one strand shown
T9 sequence: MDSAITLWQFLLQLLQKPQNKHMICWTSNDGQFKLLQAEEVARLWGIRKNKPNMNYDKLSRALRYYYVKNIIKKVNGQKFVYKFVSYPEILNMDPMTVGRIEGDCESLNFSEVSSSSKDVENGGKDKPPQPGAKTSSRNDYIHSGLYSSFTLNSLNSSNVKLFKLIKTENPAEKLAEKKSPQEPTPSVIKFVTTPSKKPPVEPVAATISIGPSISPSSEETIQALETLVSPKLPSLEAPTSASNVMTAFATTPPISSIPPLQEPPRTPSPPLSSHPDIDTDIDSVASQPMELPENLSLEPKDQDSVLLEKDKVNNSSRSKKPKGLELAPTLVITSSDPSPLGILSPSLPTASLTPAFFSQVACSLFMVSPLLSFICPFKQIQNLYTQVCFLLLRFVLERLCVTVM
Summary of the method: as §1

ETV2 = molecular target: T10, ETV2 (Homo sapiens, UniProt O00321 1-342); settings: protein: recombinant; tags: N-terminal GST; dsDNA, one strand shown
T10 sequence: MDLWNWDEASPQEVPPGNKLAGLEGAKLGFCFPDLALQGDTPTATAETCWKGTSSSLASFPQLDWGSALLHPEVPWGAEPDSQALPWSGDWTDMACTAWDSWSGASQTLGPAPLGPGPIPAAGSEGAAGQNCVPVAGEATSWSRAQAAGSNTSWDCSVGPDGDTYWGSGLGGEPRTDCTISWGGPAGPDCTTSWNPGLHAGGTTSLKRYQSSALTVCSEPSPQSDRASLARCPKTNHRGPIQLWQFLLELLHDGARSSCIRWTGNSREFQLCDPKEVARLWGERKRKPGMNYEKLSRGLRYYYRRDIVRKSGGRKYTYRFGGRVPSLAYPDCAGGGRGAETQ
Summary of the method: as §1

ELF3 = molecular target: T11, ELF3 (Homo sapiens, UniProt P78545 1-371); settings: protein: recombinant; tags: N-terminal GST; dsDNA, one strand shown
T11 sequence: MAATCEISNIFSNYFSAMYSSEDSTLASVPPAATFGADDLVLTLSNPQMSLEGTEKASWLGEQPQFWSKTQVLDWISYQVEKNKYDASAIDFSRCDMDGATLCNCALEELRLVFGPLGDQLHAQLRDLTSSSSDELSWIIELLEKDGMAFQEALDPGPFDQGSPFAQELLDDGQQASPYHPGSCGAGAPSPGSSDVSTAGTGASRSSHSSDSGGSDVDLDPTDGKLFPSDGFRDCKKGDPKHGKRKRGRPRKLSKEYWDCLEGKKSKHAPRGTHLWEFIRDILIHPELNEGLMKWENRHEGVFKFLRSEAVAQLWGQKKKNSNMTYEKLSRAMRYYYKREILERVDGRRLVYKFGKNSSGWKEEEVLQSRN
Summary of the method: as §1

CRX = CRX (Homo sapiens, UniProt O43186 1-299); settings: protein: recombinant; tags: N-terminal GST; dsDNA, one strand shown
Summary of the method: as §1

ETV1 = ETV1 (Homo sapiens, UniProt P50549 1-477); settings: protein: recombinant; tags: N-terminal GST; dsDNA, one strand shown
Summary of the method: as §1

ETV1, sequence (P50549 whole entry): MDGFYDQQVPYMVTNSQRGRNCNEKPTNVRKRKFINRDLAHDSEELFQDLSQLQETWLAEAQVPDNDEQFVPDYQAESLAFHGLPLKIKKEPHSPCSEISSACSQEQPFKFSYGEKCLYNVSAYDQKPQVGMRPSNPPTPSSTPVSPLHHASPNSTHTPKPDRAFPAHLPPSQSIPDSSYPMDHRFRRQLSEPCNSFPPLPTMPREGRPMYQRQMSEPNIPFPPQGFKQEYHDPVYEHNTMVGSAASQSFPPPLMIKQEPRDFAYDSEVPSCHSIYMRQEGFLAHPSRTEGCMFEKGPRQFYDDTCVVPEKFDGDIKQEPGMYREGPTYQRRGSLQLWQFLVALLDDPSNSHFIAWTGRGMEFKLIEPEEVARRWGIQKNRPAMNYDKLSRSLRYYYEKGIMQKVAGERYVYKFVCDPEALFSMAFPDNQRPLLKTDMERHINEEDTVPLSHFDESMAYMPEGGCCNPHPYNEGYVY
ETV5, sequence (P41161 whole entry): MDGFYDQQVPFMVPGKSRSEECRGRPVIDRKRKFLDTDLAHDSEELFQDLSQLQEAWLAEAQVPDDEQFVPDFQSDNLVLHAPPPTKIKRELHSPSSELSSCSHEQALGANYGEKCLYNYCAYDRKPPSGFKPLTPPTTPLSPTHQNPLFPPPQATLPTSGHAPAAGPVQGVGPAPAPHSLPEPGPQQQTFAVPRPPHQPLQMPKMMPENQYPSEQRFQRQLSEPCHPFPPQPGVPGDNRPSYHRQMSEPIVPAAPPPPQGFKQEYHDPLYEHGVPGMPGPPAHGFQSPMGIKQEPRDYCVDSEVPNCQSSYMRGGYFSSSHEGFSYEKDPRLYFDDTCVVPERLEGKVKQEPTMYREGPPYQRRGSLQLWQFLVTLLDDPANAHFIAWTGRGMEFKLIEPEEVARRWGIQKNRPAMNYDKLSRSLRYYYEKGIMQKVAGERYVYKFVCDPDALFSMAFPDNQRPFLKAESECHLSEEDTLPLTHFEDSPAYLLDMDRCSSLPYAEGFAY
ELF1, sequence (P32519 whole entry): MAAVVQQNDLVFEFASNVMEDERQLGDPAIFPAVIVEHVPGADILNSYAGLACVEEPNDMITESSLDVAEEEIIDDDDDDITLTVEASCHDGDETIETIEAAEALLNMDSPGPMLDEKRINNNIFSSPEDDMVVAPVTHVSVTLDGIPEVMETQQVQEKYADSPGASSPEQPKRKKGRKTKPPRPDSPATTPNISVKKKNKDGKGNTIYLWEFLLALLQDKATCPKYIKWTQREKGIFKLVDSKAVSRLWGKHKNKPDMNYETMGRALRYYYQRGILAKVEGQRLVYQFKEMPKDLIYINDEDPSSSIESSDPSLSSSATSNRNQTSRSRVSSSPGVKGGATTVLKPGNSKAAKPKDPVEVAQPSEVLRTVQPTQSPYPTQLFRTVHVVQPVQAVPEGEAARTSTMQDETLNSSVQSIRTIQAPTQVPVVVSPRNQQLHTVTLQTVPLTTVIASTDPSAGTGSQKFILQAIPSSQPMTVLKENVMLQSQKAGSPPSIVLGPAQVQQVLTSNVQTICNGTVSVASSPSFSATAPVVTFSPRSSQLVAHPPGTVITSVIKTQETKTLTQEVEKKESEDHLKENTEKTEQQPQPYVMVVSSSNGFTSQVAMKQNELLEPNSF
SPIB, sequence (Q01892 whole entry): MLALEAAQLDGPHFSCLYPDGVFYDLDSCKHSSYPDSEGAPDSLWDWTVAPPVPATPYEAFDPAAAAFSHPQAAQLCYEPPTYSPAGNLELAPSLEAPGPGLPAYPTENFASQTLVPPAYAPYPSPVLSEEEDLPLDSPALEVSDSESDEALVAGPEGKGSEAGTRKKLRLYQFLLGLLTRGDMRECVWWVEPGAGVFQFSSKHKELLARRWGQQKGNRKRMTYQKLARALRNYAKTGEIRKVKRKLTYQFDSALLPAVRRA
ELF4, sequence (Q99607 whole entry): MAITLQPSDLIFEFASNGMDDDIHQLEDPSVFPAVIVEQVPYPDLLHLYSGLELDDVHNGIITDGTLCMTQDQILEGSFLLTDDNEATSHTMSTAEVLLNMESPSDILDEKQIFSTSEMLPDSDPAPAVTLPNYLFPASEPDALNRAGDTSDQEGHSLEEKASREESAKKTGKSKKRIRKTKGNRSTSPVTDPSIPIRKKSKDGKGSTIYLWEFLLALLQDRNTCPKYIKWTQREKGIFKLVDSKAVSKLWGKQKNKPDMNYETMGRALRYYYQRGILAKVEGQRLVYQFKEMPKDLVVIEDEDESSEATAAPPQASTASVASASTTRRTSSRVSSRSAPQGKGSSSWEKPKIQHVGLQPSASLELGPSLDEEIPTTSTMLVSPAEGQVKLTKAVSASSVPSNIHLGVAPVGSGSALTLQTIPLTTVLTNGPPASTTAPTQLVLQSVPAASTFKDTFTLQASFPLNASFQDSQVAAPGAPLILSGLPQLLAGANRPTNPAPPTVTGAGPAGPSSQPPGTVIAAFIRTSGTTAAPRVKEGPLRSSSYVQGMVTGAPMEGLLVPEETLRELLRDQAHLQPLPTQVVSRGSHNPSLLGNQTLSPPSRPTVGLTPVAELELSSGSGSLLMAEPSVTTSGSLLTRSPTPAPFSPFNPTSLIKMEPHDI
HSF1, sequence (Q00613 whole entry): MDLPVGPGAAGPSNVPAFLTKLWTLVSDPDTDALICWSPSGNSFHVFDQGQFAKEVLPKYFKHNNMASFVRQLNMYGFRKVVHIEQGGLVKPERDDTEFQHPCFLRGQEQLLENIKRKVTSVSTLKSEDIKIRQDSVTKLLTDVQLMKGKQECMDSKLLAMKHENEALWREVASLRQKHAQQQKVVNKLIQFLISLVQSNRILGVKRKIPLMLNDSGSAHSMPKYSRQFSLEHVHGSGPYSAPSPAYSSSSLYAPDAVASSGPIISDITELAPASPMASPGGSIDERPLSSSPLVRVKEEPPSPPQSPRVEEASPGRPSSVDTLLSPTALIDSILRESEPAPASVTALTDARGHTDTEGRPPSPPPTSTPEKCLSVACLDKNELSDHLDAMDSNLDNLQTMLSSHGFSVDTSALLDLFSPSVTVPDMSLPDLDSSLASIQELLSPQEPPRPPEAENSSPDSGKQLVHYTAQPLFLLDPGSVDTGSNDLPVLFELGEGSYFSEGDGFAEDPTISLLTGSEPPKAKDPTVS
CRX, sequence (O43186 whole entry): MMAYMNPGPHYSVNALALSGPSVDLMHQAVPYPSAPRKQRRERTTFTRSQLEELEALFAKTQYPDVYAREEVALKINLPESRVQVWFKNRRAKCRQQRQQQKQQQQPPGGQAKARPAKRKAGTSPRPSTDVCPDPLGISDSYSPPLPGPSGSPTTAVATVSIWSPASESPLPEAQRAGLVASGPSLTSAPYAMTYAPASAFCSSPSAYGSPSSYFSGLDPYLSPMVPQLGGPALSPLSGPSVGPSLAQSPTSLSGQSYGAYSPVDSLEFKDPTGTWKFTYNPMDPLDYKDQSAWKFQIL

Sequence: CGTTTC
- binding signal (FLI1): 1.76 fold enrichment (6-mer frequency, TF over GST control)
- binding signal (ELK1): 1.68 fold enrichment (6-mer frequency, TF over GST control)
- binding signal (GABPA): 1.69 fold enrichment (6-mer frequency, TF over GST control)
- binding signal (ERG): 1.98 fold enrichment (6-mer frequency, TF over GST control)
- binding signal (ELF1): 1.71 fold enrichment (6-mer frequency, TF over GST control)
- binding signal (EHF): 1.83 fold enrichment (6-mer frequency, TF over GST control)
- binding signal (SPI1): 1.79 fold enrichment (6-mer frequency, TF over GST control)
- binding signal (SPIB): 1.75 fold enrichment (6-mer frequency, TF over GST control)
- binding signal (ELK3): 1.72 fold enrichment (6-mer frequency, TF over GST control)
- binding signal (FEV): 1.98 fold enrichment (6-mer frequency, TF over GST control)
- binding signal (ETV5): 1.72 fold enrichment (6-mer frequency, TF over GST control)
- binding signal (HSF1): 1.24 fold enrichment (6-mer frequency, TF over GST control)
- binding signal (SPIC): 1.77 fold enrichment (6-mer frequency, TF over GST control)
- binding signal (ELF4): 1.8 fold enrichment (6-mer frequency, TF over GST control)
- binding signal (ELK4): 1.65 fold enrichment (6-mer frequency, TF over GST control)
- binding signal (ETV2): 1.41 fold enrichment (6-mer frequency, TF over GST control)
- binding signal (ELF3): 1.72 fold enrichment (6-mer frequency, TF over GST control)
- binding signal (CRX): 1.06 fold enrichment (6-mer frequency, TF over GST control)
- binding signal (ETV1): 1.61 fold enrichment (6-mer frequency, TF over GST control)

Reference: article PMC7862700, “An all-to-all approach to the identification of sequence-specific readers for epigenetic DNA modifications on cytosine”
